Results taken from PubChem BioAssay (EPA / NIEHS).
Records with an inconclusive call do not appear. The source made the active and inactive calls. The calls were made as follows, unless noted: active = hit-call score of the fitted dose curve at least 0.9, where 1 is the maximum; inactive = score below 0.9.

Assays:
[1] = ATG_CRE_CIS: Attagene CIS-FACTORIAL HepG2 Assay for human cAMP Responsive Element (CRE) binding protein 3 (AID 2282926); conditions: HepG2 CRE cis-reporter, Attagene multiplexed mRNA; actives raise or lower the signal
In short: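 Endogenous transcription factor activity read via CRE-regulated reporter transcripts in transfected HepG2 cells. After 24 h exposure, RNA was reverse-transcribed, amplified, fluorescently labelled and sized by capillary electrophoresis; gain or loss fitted against DMSO.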

[2] = biological target: Aryl hydrocarbon receptor (Homo sapiens) (UniProt P35869); assay: ATG_Ahr_CIS: Attagene CIS-FACTORIAL HepG2 Assay for human Aryl Hydrocarbon Receptor (Ahr) (AID 2282930); conditions: HepG2 AhR cis-factorial reporter transcription; actives raise or lower the signal
Chain of Aryl hydrocarbon receptor (Homo sapiens) (P35869 whole entry, looked up): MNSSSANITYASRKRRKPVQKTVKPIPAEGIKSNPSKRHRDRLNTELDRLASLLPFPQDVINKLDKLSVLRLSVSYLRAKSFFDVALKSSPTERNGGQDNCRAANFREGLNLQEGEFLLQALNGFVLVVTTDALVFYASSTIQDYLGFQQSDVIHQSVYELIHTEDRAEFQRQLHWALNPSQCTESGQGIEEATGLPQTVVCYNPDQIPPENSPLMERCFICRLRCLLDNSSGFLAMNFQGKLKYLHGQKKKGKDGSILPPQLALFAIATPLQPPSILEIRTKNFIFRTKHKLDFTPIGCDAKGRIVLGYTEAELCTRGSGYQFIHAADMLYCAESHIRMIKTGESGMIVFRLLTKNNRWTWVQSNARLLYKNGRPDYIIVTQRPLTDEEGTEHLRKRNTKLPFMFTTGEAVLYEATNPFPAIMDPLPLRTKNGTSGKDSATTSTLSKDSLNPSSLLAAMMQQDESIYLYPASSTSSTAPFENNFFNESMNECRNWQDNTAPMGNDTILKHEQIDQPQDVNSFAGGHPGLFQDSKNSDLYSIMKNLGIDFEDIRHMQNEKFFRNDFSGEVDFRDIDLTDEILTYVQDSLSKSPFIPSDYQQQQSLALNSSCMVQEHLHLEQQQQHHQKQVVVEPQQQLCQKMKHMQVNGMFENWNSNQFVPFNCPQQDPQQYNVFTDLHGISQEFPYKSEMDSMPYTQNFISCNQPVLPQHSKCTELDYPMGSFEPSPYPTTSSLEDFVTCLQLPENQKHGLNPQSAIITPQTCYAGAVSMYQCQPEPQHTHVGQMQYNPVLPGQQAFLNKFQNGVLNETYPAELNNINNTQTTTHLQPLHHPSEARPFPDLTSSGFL
In short: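 Following 24 h of chemical dosing, transfected HepG2 liver cells with cis-driven reporter units were lysed for RNA; reporter mRNA was quantified via RT-PCR and capillary electrophoresis, and responses fitted bidirectionally from DMSO.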

[3] = biological target: Hepatocyte nuclear factor 3-beta (Homo sapiens) (UniProt Q9Y261); assay: ATG_FoxA2_CIS: Attagene CIS-FACTORIAL HepG2 Assay for human Forkhead box A2 (FOXA2) (AID 2282942); conditions: HepG2 cis-reporter transcription factor activity, 24 h; actives raise or lower the signal
Chain of Hepatocyte nuclear factor 3-beta (Homo sapiens) (Q9Y261 whole entry, looked up): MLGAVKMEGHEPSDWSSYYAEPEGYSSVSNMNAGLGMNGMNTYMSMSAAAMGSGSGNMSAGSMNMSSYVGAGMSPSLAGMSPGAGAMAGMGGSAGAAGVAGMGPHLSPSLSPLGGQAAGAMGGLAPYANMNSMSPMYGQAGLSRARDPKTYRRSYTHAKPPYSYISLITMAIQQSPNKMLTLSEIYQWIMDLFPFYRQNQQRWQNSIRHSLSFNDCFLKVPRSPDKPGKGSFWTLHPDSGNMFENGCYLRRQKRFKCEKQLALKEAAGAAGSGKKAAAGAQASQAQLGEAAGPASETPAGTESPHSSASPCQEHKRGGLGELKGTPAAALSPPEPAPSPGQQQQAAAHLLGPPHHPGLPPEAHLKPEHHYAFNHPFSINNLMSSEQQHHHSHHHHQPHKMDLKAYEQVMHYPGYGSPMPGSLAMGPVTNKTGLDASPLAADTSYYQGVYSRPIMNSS
In short: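 In transiently transfected human HepG2 cells, promoter-driven reporter mRNA levels after 24 h chemical exposure are determined via RT-PCR with capillary electrophoresis. DMSO serves as baseline for bidirectional fitting.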

[4] = biological target: Paired box protein Pax-6 (Homo sapiens) (UniProt P26367); assay: ATG_Pax6_CIS: Attagene CIS-FACTORIAL HepG2 Assay for human Paired Box 6 (PAX6) (AID 2282956); conditions: HepG2 CIS-FACTORIAL PAX6 reporter transcription, RNA readout; actives raise or lower the signal
Chain of Paired box protein Pax-6 (Homo sapiens) (P26367 whole entry, looked up): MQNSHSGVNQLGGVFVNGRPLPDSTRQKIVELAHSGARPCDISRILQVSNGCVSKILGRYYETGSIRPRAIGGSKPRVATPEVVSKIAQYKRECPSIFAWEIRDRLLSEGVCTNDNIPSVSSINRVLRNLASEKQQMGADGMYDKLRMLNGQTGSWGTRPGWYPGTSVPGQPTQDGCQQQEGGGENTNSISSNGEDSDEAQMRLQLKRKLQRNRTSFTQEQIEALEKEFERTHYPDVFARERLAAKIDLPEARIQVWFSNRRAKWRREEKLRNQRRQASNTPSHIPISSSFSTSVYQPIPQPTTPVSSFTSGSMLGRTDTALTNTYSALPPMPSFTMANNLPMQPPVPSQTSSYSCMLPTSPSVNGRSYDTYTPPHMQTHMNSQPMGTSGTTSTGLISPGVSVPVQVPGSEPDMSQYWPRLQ
In short: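 DMSO-referenced bidirectional fits of reporter mRNA fluorescence; HepG2 with transient cis-promoter MRTUs, 24 h post-dose, RT-PCR plus capillary electrophoresis detection.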

[5] = biological target: Transcription factor Sp1 (Homo sapiens) (UniProt P08047); assay: ATG_Sp1_CIS: Attagene CIS-FACTORIAL HepG2 Assay for human Specificity Protein 1 (Sp1) (AID 2282961); conditions: HepG2 Sp1 cis-reporter transcription, actives raise or lower the signal
Chain of Transcription factor Sp1 (Homo sapiens) (P08047 whole entry, looked up): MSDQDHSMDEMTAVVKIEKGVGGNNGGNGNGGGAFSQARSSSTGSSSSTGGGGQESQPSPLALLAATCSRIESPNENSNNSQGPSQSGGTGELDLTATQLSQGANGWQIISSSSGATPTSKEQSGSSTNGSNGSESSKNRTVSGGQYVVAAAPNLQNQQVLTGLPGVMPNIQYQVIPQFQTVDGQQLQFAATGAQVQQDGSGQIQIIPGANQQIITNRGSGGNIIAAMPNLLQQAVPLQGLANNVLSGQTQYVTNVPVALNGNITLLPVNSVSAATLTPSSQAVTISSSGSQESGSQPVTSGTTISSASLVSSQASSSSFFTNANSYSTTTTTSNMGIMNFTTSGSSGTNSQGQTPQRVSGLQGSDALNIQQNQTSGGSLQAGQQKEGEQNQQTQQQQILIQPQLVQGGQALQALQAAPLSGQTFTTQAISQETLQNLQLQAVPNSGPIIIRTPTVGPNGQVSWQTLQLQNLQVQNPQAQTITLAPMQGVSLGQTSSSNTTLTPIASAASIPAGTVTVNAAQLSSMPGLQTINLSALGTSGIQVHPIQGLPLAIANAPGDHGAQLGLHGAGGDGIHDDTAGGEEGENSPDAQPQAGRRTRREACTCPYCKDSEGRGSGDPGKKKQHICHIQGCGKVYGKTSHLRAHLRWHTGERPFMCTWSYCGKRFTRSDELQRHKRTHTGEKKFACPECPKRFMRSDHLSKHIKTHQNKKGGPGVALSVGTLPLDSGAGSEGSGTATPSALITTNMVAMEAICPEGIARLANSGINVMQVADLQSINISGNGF
In short: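 Sp1-driven reporter mRNA, read as capillary electrophoresis fluorescence after RT-PCR, in transiently transfected HepG2 cells dosed for 24 h; signal change in either direction relative to DMSO.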

[6] = ATG_SREBP_CIS: Attagene CIS-FACTORIAL HepG2 Assay for human Sterol Regulatory Element Binding (SREBP) (AID 2282962); conditions: HepG2 Attagene cis-factorial SREBP reporter, mRNA; actives raise or lower the signal
In short: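 In this cis-format assay, HepG2 liver cells express reporters controlled by promoter elements responsive to native transcription factors. Exposure lasts 24 h; reporter mRNA fluorescence from capillary electrophoresis gives the signal, fitted bidirectionally against DMSO.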

[7] = biological target: Signal transducer and activator of transcription 3 (Homo sapiens) (UniProt P40763); assay: ATG_STAT3_CIS: Attagene CIS-FACTORIAL HepG2 Assay for human Signal Transducer and Activator of Transcription 3 (STAT3) (AID 2282963); conditions: HepG2, Attagene cis-factorial STAT3 reporter transcription; actives raise or lower the signal
Chain of Signal transducer and activator of transcription 3 (Homo sapiens) (P40763 whole entry, looked up): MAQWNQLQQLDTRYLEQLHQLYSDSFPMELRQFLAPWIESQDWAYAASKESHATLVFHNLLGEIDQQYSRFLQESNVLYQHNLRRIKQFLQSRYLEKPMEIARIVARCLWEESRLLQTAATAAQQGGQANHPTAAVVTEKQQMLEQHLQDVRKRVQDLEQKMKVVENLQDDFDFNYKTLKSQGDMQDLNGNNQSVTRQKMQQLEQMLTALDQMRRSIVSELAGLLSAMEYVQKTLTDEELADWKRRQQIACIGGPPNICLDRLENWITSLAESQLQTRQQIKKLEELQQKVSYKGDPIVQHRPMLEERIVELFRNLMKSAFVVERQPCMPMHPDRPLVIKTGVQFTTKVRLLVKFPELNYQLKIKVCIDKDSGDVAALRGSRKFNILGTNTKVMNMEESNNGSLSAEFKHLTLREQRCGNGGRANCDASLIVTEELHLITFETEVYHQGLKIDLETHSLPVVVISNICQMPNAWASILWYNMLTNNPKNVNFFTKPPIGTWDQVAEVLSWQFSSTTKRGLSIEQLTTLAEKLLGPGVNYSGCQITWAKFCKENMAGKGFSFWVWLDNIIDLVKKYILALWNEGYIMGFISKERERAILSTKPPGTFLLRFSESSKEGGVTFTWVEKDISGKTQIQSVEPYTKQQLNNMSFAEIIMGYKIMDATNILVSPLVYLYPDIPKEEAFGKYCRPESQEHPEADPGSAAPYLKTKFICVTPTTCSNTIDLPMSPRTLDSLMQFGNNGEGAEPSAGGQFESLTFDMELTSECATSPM
In short: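 HepG2, MRTU-transfected, 24 h dosing. RNA → RT → PCR → FAM label → HpaI → CE. Bidirectional fit vs DMSO.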

[8] = ATG_TA_CIS: Attagene CIS-FACTORIAL HepG2 Assay for human TA Basal Promoter (AID 2282964); conditions: HepG2 Attagene CIS-factorial TA basal promoter reporter; actives raise or lower the signal
In short: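 Fluorescence from labelled RT-PCR reporter fragments, separated by capillary electrophoresis, gives the signal. Cells: HepG2 transiently carrying multiple reporter units, 24 h chemical dosing. Gain or loss relative to DMSO.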

[9] = ATG_TCF_b_cat_CIS: Attagene CIS-FACTORIAL HepG2 Assay for human T-Cell-Factor with beta-catenin (TCF/b-cat) (AID 2282965); conditions: HepG2 TCF/beta-catenin cis-reporter transcription, actives raise or lower the signal
In short: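 In this cis-format system, transfected HepG2 cells report endogenous transcription factor activity. Readout after 24 h exposure is reporter transcript abundance from RT-PCR and capillary electrophoresis, analysed for gain or loss of signal versus DMSO.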

[10] = ATG_TAL_CIS: Attagene CIS-FACTORIAL HepG2 Assay for human TAL Basal Promoter (AID 2282966); conditions: HepG2 Attagene cis-factorial TAL promoter reporter; actives raise or lower the signal;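 also: background control endpoint measuring basal TAL promoter reporter mRNA not a specific factor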
In short: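 Background-control endpoint: basal TAL promoter reporter transcripts in transiently transfected HepG2, measured 24 h after dosing. Read-out by RT-PCR with fluorescent primer extension and capillary electrophoresis; gain or loss of signal fitted relative to DMSO.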

[11] = ATG_TGFb_CIS: Attagene CIS-FACTORIAL HepG2 Assay for human Transforming Growth Factor (TGF) (AID 2282967); conditions: HepG2 Attagene CIS TGFb reporter, mRNA transcription; actives raise or lower the signal
In short: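 Bidirectional fitting relative to DMSO gave the endpoint. Underlying data: reporter mRNA from HepG2 cells carrying transiently transfected cis-regulated reporter constructs, harvested 24 h after dosing and analyzed by RT-PCR and capillary electrophoresis.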

[12] = ATG_VDRE_CIS: Attagene CIS-FACTORIAL HepG2 Assay for human Vitamin D Receptor Element (VDRE) (AID 2282968); conditions: HepG2 VDRE cis-reporter transcription, actives raise or lower the signal
In short: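 Steps: transfect HepG2 with multiple reporter transcription units; dose chemicals 24 h; isolate RNA; RT-PCR; label with 6-FAM primer extension; HpaI digest; capillary electrophoresis. Curves fitted both directions against DMSO.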

[13] = biological target: X-box-binding protein 1 (Homo sapiens) (UniProt P17861); assay: ATG_Xbp1_CIS: Attagene CIS-FACTORIAL HepG2 Assay for human X-box Binding Protein 1 (XBP1) (AID 2282972); conditions: HepG2 XBP1 cis-element reporter, Attagene multiplex; actives raise or lower the signal
Chain of X-box-binding protein 1 (Homo sapiens) (P17861 whole entry, looked up): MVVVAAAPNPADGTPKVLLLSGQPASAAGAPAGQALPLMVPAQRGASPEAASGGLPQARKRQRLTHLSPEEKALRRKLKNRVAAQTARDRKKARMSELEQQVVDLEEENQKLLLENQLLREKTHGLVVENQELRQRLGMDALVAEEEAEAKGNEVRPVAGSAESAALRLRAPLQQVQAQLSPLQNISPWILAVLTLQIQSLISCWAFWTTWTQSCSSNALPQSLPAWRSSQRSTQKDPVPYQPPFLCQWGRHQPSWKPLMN
In short: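 Changes in reporter transcript abundance, read by RT-PCR and capillary electrophoresis, reflect endogenous transcription factor activity. Transfected HepG2 cells received compound for 24 hours; DMSO defined baseline for bidirectional analysis.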

[14] = ATG_M_32_TRANS: Attagene TRANS-FACTORIAL HepG2 Assay for M32 Transcription Factor (Internal Marker) (AID 2282984; active = hit-call score of the fitted dose curve at least 0.9, where 1 is the maximum); conditions: HepG2 Attagene TRANS M32 internal marker reporter
In short: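 After 24 h dosing of transfected HepG2 cells, total RNA was reverse-transcribed, reporter sequences PCR-amplified, 6-FAM labelled by primer extension and HpaI-digested before capillary electrophoresis. Signal increase over DMSO was fitted.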

[15] = biological target: Transcriptional activator Myb (Homo sapiens) (UniProt P10242); assay: ATG_Myb_CIS: Attagene CIS-FACTORIAL HepG2 Assay for human Myeloblastosis (Myb) Proto-Oncogene Transcription Factor (AID 2282986); conditions: HepG2 Attagene CIS-FACTORIAL Myb reporter transcription; actives raise or lower the signal
Chain of Transcriptional activator Myb (Homo sapiens) (P10242 whole entry, looked up): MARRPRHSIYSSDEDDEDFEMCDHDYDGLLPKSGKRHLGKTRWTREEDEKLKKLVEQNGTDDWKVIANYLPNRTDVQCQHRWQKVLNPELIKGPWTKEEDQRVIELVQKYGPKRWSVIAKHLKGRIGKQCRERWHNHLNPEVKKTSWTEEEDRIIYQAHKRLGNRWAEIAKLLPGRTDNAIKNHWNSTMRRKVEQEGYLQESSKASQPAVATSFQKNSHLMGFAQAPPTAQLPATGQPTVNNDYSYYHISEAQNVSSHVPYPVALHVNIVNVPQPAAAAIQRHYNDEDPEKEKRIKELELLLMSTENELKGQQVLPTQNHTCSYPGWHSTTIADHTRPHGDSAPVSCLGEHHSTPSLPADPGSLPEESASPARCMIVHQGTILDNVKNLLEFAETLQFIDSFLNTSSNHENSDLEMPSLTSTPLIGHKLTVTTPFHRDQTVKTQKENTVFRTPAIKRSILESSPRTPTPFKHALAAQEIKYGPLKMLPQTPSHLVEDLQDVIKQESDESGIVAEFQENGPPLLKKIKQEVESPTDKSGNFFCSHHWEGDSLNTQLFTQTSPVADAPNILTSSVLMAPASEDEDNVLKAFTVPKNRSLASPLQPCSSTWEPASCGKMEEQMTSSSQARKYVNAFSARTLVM
In short: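 Fluorescence signals from capillary electrophoresis of RT-PCR-amplified reporter cDNA give the read-out. Cells: HepG2 transfected with multiple cis-regulated reporter units. Exposure lasts 24 hours; DMSO defines baseline for gain or loss of signal.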

[16] = biological target: Nuclear respiratory factor 1 (Homo sapiens) (UniProt Q16656); assay: ATG_NRF1_CIS: Attagene CIS-FACTORIAL HepG2 Assay for human Nuclear Respiratory Factor 1 (NRF1) Orphan Gene (AID 2282987); conditions: HepG2 NRF1 cis-element reporter, Attagene multiplex; actives raise or lower the signal
In short: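 Transcriptional reporter readout, one component of a 52-endpoint multiplexed HepG2 panel. Exposure 24 h; mRNA detected via RT-PCR and fluorescent capillary electrophoresis; fitting in both directions against DMSO.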

[17] = ATG_NFI_CIS: Attagene CIS-FACTORIAL HepG2 Assay for human Nuclear Factor I (NFI) (AID 2282989); conditions: HepG2 cis-regulatory reporter, NFI response element transcription; actives raise or lower the signal
In short: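 Cells: human liver HepG2, transiently transfected with promoter-regulated reporter transcription units. Exposure 24 h. Detection: fluorescent RT-PCR products separated by capillary electrophoresis, normalised to DMSO negative control.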

[18] = ATG_NF_kB_CIS: Attagene CIS-FACTORIAL HepG2 Assay for human Nuclear Factor Kappa B (NF-kB) (AID 2282991); conditions: HepG2 Attagene cis-factorial NF-kB reporter mRNA; actives raise or lower the signal
In short: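 HepG2, transient multi-reporter transfection, cis promoter elements (endogenous TFs). 24 h exposure. Total RNA → RT → PCR → 6-FAM label → HpaI → CE. Gain/loss vs DMSO.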

[19] = ATG_Oct_MLP_CIS: Attagene CIS-FACTORIAL HepG2 Assay for human Octamer-Binding Transcription Factor (Oct) (AID 2282993); conditions: HepG2 Attagene cis-factorial Oct reporter, mRNA; actives raise or lower the signal
In short: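 HepG2, transient MRTU transfection, cis promoter elements; 24 h dosing; RT-PCR/CE fluorescence read-out of reporter mRNA; fit both directions vs DMSO.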

[20] = biological target: Myc proto-oncogene protein (Homo sapiens) (UniProt P01106); assay: ATG_Myc_CIS: Attagene CIS-FACTORIAL HepG2 Assay for human Myelocytomatosis (Myc) Proto-Oncogene Transcription Factor (AID 2282990); conditions: HepG2, Attagene cis-reporter transcription factor activity; actives raise or lower the signal
Chain of Myc proto-oncogene protein (Homo sapiens) (P01106 whole entry, looked up): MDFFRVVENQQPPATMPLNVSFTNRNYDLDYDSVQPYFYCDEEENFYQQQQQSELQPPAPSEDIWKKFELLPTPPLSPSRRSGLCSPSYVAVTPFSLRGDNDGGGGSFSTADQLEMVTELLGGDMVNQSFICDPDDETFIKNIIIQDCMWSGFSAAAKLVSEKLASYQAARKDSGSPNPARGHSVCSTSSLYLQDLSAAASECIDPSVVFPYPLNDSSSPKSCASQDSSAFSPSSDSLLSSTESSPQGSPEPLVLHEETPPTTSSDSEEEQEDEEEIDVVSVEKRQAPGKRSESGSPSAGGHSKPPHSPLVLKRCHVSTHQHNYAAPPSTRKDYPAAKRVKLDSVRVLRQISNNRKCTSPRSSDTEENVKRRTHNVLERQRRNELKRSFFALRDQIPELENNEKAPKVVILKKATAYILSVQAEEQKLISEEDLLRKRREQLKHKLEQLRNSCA
In short: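 DMSO-normalised, bidirectionally fitted reporter mRNA signal. HepG2 cells transfected with cis reporter constructs, treated 24 h; transcripts detected by RT-PCR, 6-FAM primer extension and CE.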

Structure (SMILES): CCC(=O)c1ccc(Cl)cc1
- outcome [1]: inactive
- outcome [2]: inactive
- outcome [3]: inactive
- outcome [4]: inactive
- outcome [5]: inactive
- outcome [6]: inactive
- outcome [7]: inactive
- outcome [8]: inactive
- outcome [9]: inactive
- outcome [10]: inactive
- outcome [11]: inactive
- outcome [12]: inactive
- outcome [13]: inactive
- outcome [14]: inactive
- outcome [15]: inactive
- outcome [16]: inactive
- outcome [17]: inactive
- outcome [18]: inactive
- outcome [19]: inactive

Structure (SMILES): O=[N+]([O-])c1cc([N+](=O)[O-])c2ccccc2c1
- outcome [1]: inactive
- AC50 [2]: 8.37 µM (active)
- outcome [3]: inactive
- outcome [4]: inactive
- outcome [5]: inactive
- outcome [6]: inactive
- outcome [7]: inactive
- outcome [8]: inactive
- outcome [9]: inactive
- outcome [10]: inactive
- outcome [11]: inactive
- outcome [12]: inactive
- outcome [13]: inactive
- outcome [15]: inactive
- outcome [16]: inactive
- outcome [17]: inactive
- outcome [20]: inactive
- outcome [18]: inactive
- outcome [19]: inactive

Structure (SMILES): CN(C)N
- outcome [1]: inactive
- outcome [2]: inactive
- outcome [3]: inactive
- outcome [5]: inactive
- outcome [6]: inactive
- outcome [7]: inactive
- outcome [8]: inactive
- outcome [9]: inactive
- outcome [10]: inactive
- outcome [11]: inactive
- outcome [12]: inactive
- outcome [13]: inactive
- outcome [14]: inactive
- outcome [15]: inactive
- outcome [16]: inactive
- outcome [17]: inactive
- outcome [20]: inactive
- outcome [19]: inactive

Structure (SMILES): O=c1[nH]c(Cl)c(Cl)cc1Cl
- outcome [1]: inactive
- AC50 [2]: 13.8 µM (active)
- outcome [4]: inactive
- outcome [5]: inactive
- outcome [6]: inactive
- outcome [8]: inactive
- outcome [9]: inactive
- outcome [10]: inactive
- outcome [11]: inactive
- outcome [12]: inactive
- outcome [13]: inactive
- outcome [14]: inactive
- outcome [15]: inactive
- outcome [16]: inactive
- outcome [17]: inactive
- outcome [20]: inactive
- outcome [19]: inactive

Structure (SMILES): CN(C)C(=O)C(c1ccccc1)c1ccccc1
- outcome [1]: inactive
- outcome [2]: inactive
- outcome [4]: inactive
- outcome [5]: inactive
- outcome [6]: inactive
- outcome [7]: inactive
- outcome [8]: inactive
- outcome [9]: inactive
- outcome [10]: inactive
- outcome [11]: inactive
- outcome [12]: inactive
- outcome [14]: inactive
- outcome [15]: inactive
- outcome [16]: inactive
- outcome [17]: inactive
- outcome [20]: inactive
- outcome [18]: inactive
- outcome [19]: inactive

Structure (SMILES): N#Cc1cccc(C#N)c1
- outcome [1]: inactive
- outcome [2]: inactive
- outcome [3]: inactive
- outcome [4]: inactive
- outcome [5]: inactive
- outcome [6]: inactive
- outcome [8]: inactive
- outcome [9]: inactive
- outcome [10]: inactive
- outcome [11]: inactive
- outcome [12]: inactive
- outcome [13]: inactive
- outcome [14]: inactive
- outcome [15]: inactive
- outcome [16]: inactive
- outcome [17]: inactive
- outcome [20]: inactive
- outcome [18]: inactive
- outcome [19]: inactive

Structure (SMILES): CCOP(O)OCC
- outcome [1]: inactive
- outcome [2]: inactive
- outcome [3]: inactive
- outcome [4]: inactive
- outcome [5]: inactive
- outcome [6]: inactive
- outcome [7]: inactive
- outcome [8]: inactive
- outcome [9]: inactive
- outcome [10]: inactive
- outcome [11]: inactive
- outcome [12]: inactive
- outcome [13]: inactive
- outcome [14]: inactive
- outcome [15]: inactive
- outcome [16]: inactive
- outcome [17]: inactive
- outcome [20]: inactive
- outcome [18]: inactive
- outcome [19]: inactive
